The source of these data is PubChem BioAssay (NCATS).

Inconclusive results are not listed. Where a call stands in place of a potency, no number is given. Active and inactive are the calls of the source. The call rests on the fitted dose curve; in most records, active means well fitted cell-killing curve with a large enough effect; inconclusive means small, poorly fitted or top-dose-only effect; inactive means no such curve, though single readings can be large or run the other way.
Potency means the concentration at half of the fitted maximal effect.

The assay can be described thus: Quantitative High-Throughput drug screen in 47 multiple myeloma cell lines against the NCATS MIPE library collection: JIM3_ECACC cell viability assay (AID 1918963; further: nearly all actives have a fitted effect of over 35% in size). The following applies: JIM3 myeloma viability, CellTiter-Glo ATP, 48 h; series mostly up to 45.8 µM. An excerpt:
PI: Beverly A. Mock Ph.D.
Laboratory of Cancer Biology and Genetics,
Center for Cancer Research, National Cancer Institute,
National Institute of Health, Bethesda, Maryland
Drug resistance and disease progression are common in multiple myeloma (MM) patients, underscoring the need for new therapeutic combinations. […] We hypothesized that effective combinations would reduce MYC expression and enhance p16 activity. […] These preclinical data identify potentially useful drug combinations for evaluation in drug-resistant MM and reveal potential mechanisms of combined drug sensitivity.
Described herein is the primary MIPE qHTS used to cherrypick compounds. Validated compounds were then further tested for potential synergistic activiy.
[1] Peat TJ, Gaikwad SM, Dubois W, Gyabaah-Kessie N, Zhang S, Gorjifard S, Phyo Z, Andres M, Hughitt VK, Simpson RM, Miller MA, Girvin AT, Taylor A, Williams D, D'Antonio N, Zhang Y, Rajagopalan A, Flietner E, Wilson K, Zhang X, Shinn P, Klumpp-Thomas C, McKnight C, Itkin Z, Chen L, Kazandijian D, Zhang J, Michalowski AM, Simmons JK, Keats J, Thomas CJ, Mock BA. Drug combinations identified by high-throughput screening promote cell cycle transition and upregulate Smad pathways in myeloma. Cancer Lett. 2023 Aug 1;568:216284. doi: 10.1016/j.canlet.2023.216284. Epub 2023 Jun 24. PMID: 37356470; PMCID: PMC10408729.
SEQUENCE No. (e.g., 1, 2, 3, etc.); […] (e.g., Cells, Incubation, Reagent, etc.); VALUE and DESCRIPTION.
1; Cells; 5 uL; white, solid bottom 1536-well Greiner assay plate.
2; Compounds; 23 nL; Kalypsis pin tool (Wako USA) equipped with a 1536-well pin head to transfer to the assay plates.
3; Incubation; 48 hours; 37C incubation.
4; Reagent;5uL; CellTiter Glo (Promega).
5; Detector; 425V; Luminescence; Viewlux PerkinElmer.
NOTES (numbers refer to Sequence numbers above)
1. The cell-based screening methods employed in this study were like those previously published. Briefly, the corresponding myeloma cell lines were screened in 1,536-well plates with 500 cells, 5-uL per well for inhibition of cell viability (assessed by measuring ATP levels with CellTiterGlo).
2. NCATS MIPE 4.0 library of approved and investigational drugs were added using the Kalypsis pin tool. Wells treated with DMSO only for 100% viability and media only wells for 0% viability were used as controls.
3. The assay plates were covered and incubated for 48 hours in a 37C, 5% CO2 incubator with controlled humidity.
4. After 48 hours, CellTilter-GloTM luminescent substrate mix (Promega) reagent was added to the assay plate and plates we incubated for 5 min at room temperature.
5. Signal was measured as median relative luminescence units on a ViewLux (PerkinElmer) multiplate reader.
[1] Heske CM, Davis MI, Baumgart JT, Wilson K, Gormally MV, Chen L, Zhang X, Ceribelli M, Duveau DY, Guha R, Ferrer M, Arnaldez FI, Ji J, Tran HL, Zhang Y, Mendoza A, Helman LJ, Thomas CJ. Matrix Screen Identifies Synergistic Combination of PARP Inhibitors and Nicotinamide Phosphoribosyltransferase (NAMPT) Inhibitors in Ewing Sarcoma. Clin Cancer Res. 2017 Dec 1;23(23):7301-7311. doi: 10.1158/1078-0432.CCR-17-1121. Epub 2017 Sep 12. PMID: 28899971; PMCID: PMC6636827.
On the technique in general: Cellular ATP, detected with luciferase, serves as a proxy for viable cell number.
With `NC(CO)C(=O)NNCc1ccc(O)c(O)c1O` (stereo not given), the Potency result is “inactive”.

With `Nc1nc2c(ncn2COC(CO)CO)c(=O)[nH]1`, the Potency is 2.64 µM (active).

As to `CC1(C)O[C@H]2CC(=O)OC[C@]23[C@H]2CC[C@@]4(C)[C@H](c5ccoc5)OC(=O)[C@H]5O[C@]54[C@]2(C)C(=O)C[C@@H]13`, the Potency entry was “inactive”.

On to `CN1CCN(CCCN2c3ccccc3Sc3ccc(Cl)cc32)CC1`, for which the Potency was 23.5 µM (active).

As for `CNCCCC12CCC(c3ccccc31)c1ccccc12`, the Potency was 20.9 µM (active).

In the case of `Cn1c(=O)c2c(ncn2C)n(C)c1=O`, the Potency result was “inactive”.

Consider `O=C(C1CCCCC1)N1CC(=O)N2CCc3ccccc3C2C1` (stereo not given), for which the Potency entry was “inactive”.

With `Nc1ccn([C@H]2CC[C@@H](CO)O2)c(=O)n1`, the Potency is 26.4 µM (active).

As for `C[C@@H]1CC(=O)NN=C1c1ccc(NN=C(C#N)C#N)cc1`, the Potency was 20.9 µM (active).

Turning to `COc1ccccc1N1CCN(CC(O)COc2cccc3ccccc23)CC1` (stereo not given), the Potency is 5.26 µM (active).

Consider `CC[N+](CC)(CC)CCOc1cccc(OCC[N+](CC)(CC)CC)c1OCC[N+](CC)(CC)CC`, for which the Potency result was “inactive”.

For `CCOC(=O)C(C)(C)Oc1ccc(Cl)cc1`, the Potency entry is “inactive”.

Take `COc1cc2nc(N3CCN(C(=O)c4ccco4)CC3)nc(N)c2cc1OC`: the Potency is 9.35 µM (active).

`CC(C)NCC(O)c1ccc(O)c(O)c1` (stereo not given): the Potency result was “inactive”.

Take `CC(COc1ccccc1)N(CCCl)Cc1ccccc1` (stereo not given): the Potency result is “inactive”.

As to `COC(=O)Nc1nc2ccc(C(=O)c3cccs3)cc2[nH]1`, the Potency is 0.001 µM (active).

Regarding `COc1ccc2c(c1)c(CC(=O)O)c(C)n2C(=O)c1ccc(Cl)cc1`, the Potency result was “inactive”.

With `COc1cc2nc(N(C)CCCNC(=O)C3CCCO3)nc(N)c2cc1OC` (stereo not given), the Potency result is “inactive”.

Consider `NC(=O)OCC(COC(N)=O)c1ccccc1`, for which the Potency entry is “inactive”.

Regarding `COc1cc2c(c(OC)c1OC)-c1ccc(OC)c(=O)cc1[C@@H](NC(C)=O)CC2`, the Potency result was “inactive”.

Turning to `CC(C)(Oc1ccc(C2CC2(Cl)Cl)cc1)C(=O)O` (stereo not given), the Potency result is “inactive”.

For the compound `CC(C)Cc1ccc(C(C)C(=O)O)cc1` (stereo not given), the Potency result is “inactive”.

On to `CN(C)C(=O)C(CCN1CCC(O)(c2ccc(Cl)cc2)CC1)(c1ccccc1)c1ccccc1`, for which the Potency was 20.9 µM (active).

Regarding `NCCCCCC(=O)O`, the Potency result is “inactive”.

On to `CCCNCC(O)COc1ccccc1C(=O)CCc1ccccc1` (stereo not given), for which the Potency entry is “inactive”.

As for `CCC1(C)CC(=O)NC1=O` (stereo not given), the Potency result is “inactive”.

In the case of `Fc1ccc([C@@H]2CCNC[C@H]2COc2ccc3c(c2)OCO3)cc1`, the Potency result was “inactive”.

As to `O=C(c1ccc(F)cc1)C1CCN(CCn2c(=O)[nH]c3ccccc3c2=O)CC1`, the Potency result is “inactive”.

In the case of `O=c1c(-c2ccc(O)cc2)coc2cc(O)cc(O)c12`, the Potency entry is “inactive”.

Turning to `CCOC(=O)Nc1ccc(NCc2ccc(F)cc2)nc1N`, the Potency entry was “inactive”.

Turning to `Clc1ccccc1C(c1ccccc1)(c1ccccc1)n1ccnc1`, the Potency is 18.7 µM (active).

Regarding `CN(C)CCOC(c1ccccc1)c1ccccc1`, the Potency was 23.5 µM (active).

For the compound `Clc1ccc(C(c2ccccc2Cl)C(Cl)Cl)cc1` (stereo not given), the Potency was 20.9 µM (active).

`Cc1cc(C(C)(C)C)c(O)c(C)c1CC1=NCCN1`: the Potency entry is “inactive”.

Regarding `CC(C)C(=O)Nc1ccc([N+](=O)[O-])c(C(F)(F)F)c1`, the Potency is 8.33 µM (active).

For `Cc1cc(C(C)(C)C)cc(C)c1CC1=NCCN1`, the Potency entry is “inactive”.

For `CC1COc2c(N3CCN(C)CC3)c(F)cc3c(=O)c(C(=O)O)cn1c23` (stereo not given), the Potency result was “inactive”.

For `Cc1ccc(C(=O)Nc2ccc(S(=O)(=O)O)c3cc(S(=O)(=O)O)cc(S(=O)(=O)O)c23)cc1NC(=O)c1cccc(NC(=O)Nc2cccc(C(=O)Nc3cc(C(=O)Nc4ccc(S(=O)(=O)O)c5cc(S(=O)(=O)O)cc(S(=O)(=O)O)c45)ccc3C)c2)c1`, the Potency was 16.6 µM (active).

`Cn1c(=O)c2[nH]cnc2n(C)c1=O`: the Potency entry was “inactive”.

As for `CCc1cccc2c3c([nH]c12)C(CC)(CC(=O)O)OCC3` (stereo not given), the Potency entry is “inactive”.
